Experimental findings from the supplement of paper PMC6555819 are described below.

The subject of the assay is LXRa homodimer (NR concentration 270 nM). Put plainly: PBM binding z-score (relative to random genomic background probes); higher = stronger binding; sequences stand for … in GC…GCGATTGACAGCGTAGAATGAAGG
Summed up:
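Regression normalization was applied to scanned fluorescence from custom Agilent 4×180K protein-binding microarrays. Before scanning, arrays were incubated 1 h with ligand-free nuclear receptor dimers, and binding was detected with antibodies against each partner (one per run). Binding z-scores use the random background probes as reference.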
For ATGTCTAGGTAAAGTTCAGTGAAAGATCGATAGA, the PBM binding z-score came to 1.26.
TATTGTAGATCAACAGGAGGTTAAGAAAGATCGA came in with a PBM binding z-score of 0.577.
ATCGAGAGGTCGAGGTGAGTATAGAGAAAGGGAA displayed a PBM binding z-score of -0.153.
In the case of TCTTGTAGATTAACAGGAGGTTAAGAAAGATCGA, the PBM binding z-score stood at 0.483.
CAAACTTGGTCACCGGAAGGTCAAAGTCCGCATG had a PBM binding z-score of 3.5.
TAGCCTAGGTCATGCGGGCCAGTATCGTGTCGGC showed a PBM binding z-score of 0.667.
As for TCATATAGGTAAATGTGAAAGTCGAACGATATGA, the PBM binding z-score was -0.116.
The value for TAGCCAAGGTCATGGGCCAGTATACCACGCGAAC was 0.809; that for ATTTCTAGGTAAAGTTCAGTGAAAGATCGATAGA was 1.41.
The value for ACTAGGAGGCCAAGGGTCACTCAAGATTAGTCCG was 0.119.
CCGACTGGGGCATAAGGATACCATAAGCCAGCCC displayed a PBM binding z-score of -0.612.
In turn, TCGACTAGGTTACCAATGGGGCATTCAGCTTTCT displayed a PBM binding z-score of -0.443.
TCTTGTAGATCGGCAGGTTAAGAAAGCTGGCCAA gave a PBM binding z-score of -0.48.
As to CAAACTAGGTCACGAAAGATCAAAGTCGAATGAC, the PBM binding z-score is 0.705.
Turning to TCTTGTAGATCAGCAGGTTAAGGAAGCTGGCCAA, the PBM binding z-score is -0.204.
To GCGACTGGGGCATCAGCAGGTTACCAAAACTTAA belongs -0.294; to CCTCGGAGGACAGAAGGTCAGAGCCGTCCGCTTT, 0.422; to ATTGAAAGGTCGACGAGGTGAGTATACACCGTTT, 0.465.
CCTATTGGGCCAAAGGTCATTGATTCCAATGCTC registered a PBM binding z-score of 4.17.
In turn, AATACAGGGTCACTAGGCGAGAGTAGGTACGAAT gave a PBM binding z-score of 1.02.
ACTAGTTGGTGAGCTGAGGTCACACACAATTCGG gave a PBM binding z-score of 1.5.
In turn, TCATATAGGTAAAGGTGAAAGGCGAACGATATGA returned a PBM binding z-score of -0.0796.
TCTGCTAGGTCAGTTGGTCCGCTAACGAGCTGCC returned a PBM binding z-score of -0.724.
To CGAACTCGGTCAAGGACAGTGAATCTCCGCACGC belongs -0.214; to CCTCGCAGGCCAATCTGGGTCACTCAAGGCTTGA, -0.253; to TCATAGAGGTAAAGGTGAAAGTCGAACGATATGA, -0.575.
CCTAGTGGGCCATCAGGTCATTGATATCAACGTT gave a PBM binding z-score of 0.915.
Turning to ATCGAAAGGTGGAAGGTGAGTATACCCACCCGAA, the PBM binding z-score was -0.308.
AGAATGAGGTTATACGTAGATCAGGGGAGAAAGT gave a PBM binding z-score of 0.147.
TCTATTAGTTGATTAGGGCAACCGCAACAGCGGA registered a PBM binding z-score of 0.129.
The value for ACTTACGGGTTAACGAGGTTATAGCACGCGTATA was 0.54; that for CGAACTGGGTCAGAACAGGACAGTGAAGGATGAT was -0.423; that for TCATATAGGCAAACAGGTGAAAGTCCGTAAGTTA was -0.0652.
For GCACCAAGGTGAATAGGTCGTTGATGAGTAGGCG, the PBM binding z-score is -0.472.
The sequence AGAATGAGGTTATTAAGATCAGGGTATTGCGGTC returned a PBM binding z-score of 0.345.
In the case of GCTTGTAGATCAAGGGTAAGAAAGACTAAGCTAA, the PBM binding z-score was -0.732.
Consider ACAGACAGGTGAGTGAAGGTAACTTAGCTGGACG, for which the PBM binding z-score is -0.497.
GCATATAGGTAATACAAGGTGAGAGTCCGATTGT showed a PBM binding z-score of -0.139.
Sequence TCTCGGAGGACACGAAGGGCAGAGCTTTCCAGAG came in with a PBM binding z-score of -0.59.
Take CCTGCTAGGTCGTGGTCAGCTAATCTACAGTATG: the PBM binding z-score is -0.589.
